We go through 40 compounds from PubChem BioAssay (NCATS).

Inconclusive results are not listed. Where a call stands in place of a potency, no number is given. Values without a mark were called inactive. Active and inactive are the calls of the source. The call rests on the fitted dose curve. Bridge positions count the residues as written; N and C are the ends. Peptide text beside a SMILES is read from it.
Potency means the concentration at half of the fitted maximal effect.

The nature of this assay: Primary qHTS for inhibitors of MERS-S pseudo-typed particle cell entry (AID 1479149). Further: nearly all actives have a fitted effect of over 60% in size. Particulars: MERS-S pseudotyped particle entry, luciferase; series mostly up to 57.1 µM.
For `C[C@]12C=CC(=O)C=C1CC[C@@H]1[C@@H]2[C@@H](O)C[C@@]2(C)[C@H]1CC[C@]2(O)C(=O)COP(=O)(O)O`, the activity change, negative = inhibition was -22% [at 11.4 µM].
Consider `COc1ccc(CNCC(O)COc2ccc3[nH]c(=O)ccc3c2)cc1OC` (stereo not given), for which the Potency entry is “inactive”.
Turning to `Cc1ncc(COP(=O)(O)O)c(CN)c1O`, the Potency entry was “inactive”.
Turning to `Cn1nnnc1SCC1=C(C(=O)O)N2C(=O)[C@@H](NC(=O)[C@H](OC=O)c3ccccc3)[C@H]2SC1`, the Potency entry is “inactive”.
Take `CCC(=O)OC1(C(=O)CCl)C(C)CC2C3CC(F)C4=CC(=O)C=CC4(C)C3(F)C(O)CC21C` (stereo not given): the Potency result is “inactive”.
`CC(OC(=O)NCC1(CC(=O)O)CCCCC1)OC(=O)C(C)C` (stereo not given): the Potency result is “inactive”.
As for `Cc1c(Cl)c(C)[n+]([O-])c(Cl)c1-c1noc(-c2cc(O)c(O)c([N+](=O)[O-])c2)n1`, the Potency entry is “inactive”.
Take `CCCCCCCCCCCCCCCC(=O)OCC(O)C1OC(=O)C(O)=C1O` (stereo not given): the Potency result was “inactive”.
On to `CC(C)(C)NCC(O)c1ccc(O)c(CO)n1` (stereo not given), for which the Potency result was “inactive”.
For `CC(C)N(CCCCOCC(=O)NS(C)(=O)=O)c1cnc(-c2ccccc2)c(-c2ccccc2)n1`, the Potency result is “inactive”.
Take `CC[N+](CC)(CC)CCC(O)(c1ccccc1)C1CCCCC1` (stereo not given): the Potency result is “inactive”.
`O=P(O)(O)OC1C(OP(=O)(O)O)C(OP(=O)(O)O)C(OP(=O)(O)O)C(OP(=O)(O)O)C1OP(=O)(O)O` (stereo not given): the Potency entry is “inactive”.
Consider `CC[C@@H]1CCN[C@H](C(=O)N[C@@H]([C@H]2O[C@H](SC)[C@H](O)[C@@H](O)[C@H]2O)[C@H](C)Cl)C1`, for which the Potency entry is “inactive”.
As to `N=c1ccn2c(n1)O[C@@H]1[C@@H](O)[C@H](CO)O[C@@H]12`, the Potency was 8.91 µM (active).
For the compound `O=C(O)c1cc(O)c2c(c1)[C@H]([C@H]1c3cc(C(=O)O)cc(O)c3C(=O)c3c(O[C@@H]4O[C@H](CO)[C@@H](O)[C@H](O)[C@H]4O)cccc31)c1cccc(O[C@@H]3O[C@H](CO)[C@@H](O)[C@H](O)[C@H]3O)c1C2=O`, the Potency result is “inactive”.
In the case of `CC1CCC(C(C)C)C(OC(=O)c2ccccc2O)C1` (stereo not given), the Potency entry was “inactive”.
Consider `[Mn].[O]=[Mn][OH].[O]=[Mn][OH]`, for which the Potency entry was “inactive”.
Consider `CCCCC(CC)COc1ccc(-c2nc(-c3ccc(OC)cc3)nc(-c3ccc(OCC(CC)CCCC)cc3O)n2)c(O)c1` (stereo not given), for which the activity change, negative = inhibition was -1.24% [at 5.34 µM].
Consider `CC(C)(C)C(=O)OCOC(=O)[C@@H]1N2C(=O)[C@@H](N=CN3CCCCCC3)[C@H]2SC1(C)C`, for which the Potency result was “inactive”.
Same read-out and setting: to `NCCCC[C@H](NC(=O)[C@@H]1CCCN1C(=O)[C@@H]1CSSC[C@H](NC(=O)CNC(=O)CNC(=O)CN)C(=O)N[C@@H](Cc2ccc(O)cc2)C(=O)N[C@@H](Cc2ccccc2)C(=O)N[C@@H](CCC(N)=O)C(=O)N[C@@H](CC(N)=O)C(=O)N1)C(=O)NCC(N)=O` (H-GGGCYFQNCPKG-NH2; disulfide 4-9) belongs “inactive”.
As to `CN1c2c(nc(N)[nH]c2=O)NC[C@@H]1CNc1ccc(C(=O)N[C@@H](CCC(=O)O)C(=O)O)cc1`, the outcome was “inactive [at 5.34 µM]”.
With `O=C(O)C(O)[C@H](O)[C@H](O)[C@H](O)[C@H](O)CO` (stereo not given in full), the Potency result is “inactive”.
On to `CC(=O)N(CC(C)C(=O)O)c1c(I)cc(I)c(N)c1I` (stereo not given), for which the Potency entry is “inactive”.
Still for that read-out and setting: the entry for `CCCCN(CCCC)C(=S)[S-].CCCCN(CCCC)C(=S)[S-].[Zn+2]` is “inactive”; for `C=C1c2c(Cl)ccc(O)c2C(O)=C2C(=O)[C@@]3(O)C(O)=C(C(N)=O)C(=O)[C@@H](N(C)C)[C@@H]3[C@@H](O)[C@H]12` it is 20 µM (active); for `C=CC1(C)CC(=O)C2(O)C(C)(O1)C(OC(C)=O)C(OC(=O)CCN(C)C)C1C(C)(C)CCC(O)C12C` (stereo not given) it is “inactive”.
On to `Cc1ccc(S(=O)(=O)O)cc1`, for which the Potency result is “inactive”.
Take `COc1cc(N)cn[n+]1-c1ccccc1`: the Potency result was “inactive”.
Still for that read-out and setting: to `COc1nc2ccc(Br)cc2cc1[C@@H](c1ccccc1)[C@@](O)(CCN(C)C)c1cccc2ccccc12` belongs “inactive”; to `COc1ccc2c(=O)c(C)c(-c3ccccc3)oc2c1CN(C)C`, “inactive”; to `O=C(Nc1ccc(O)cc1)c1ccccc1O`, “inactive”.
For the compound `COC1=C(C(=O)O)N2C(=O)[C@@H](NC(=O)[C@H](N)C3=CCC=CC3)[C@H]2SC1`, the Potency entry is “inactive”.
Still for that read-out and setting: to `CCOC(=O)[C@@H](N)CS` belongs “inactive”; to `CO/N=C(\C(=O)N[C@@H]1C(=O)N2C(C(=O)OCOC(=O)C(C)(C)C)=C(/C=C\c3scnc3C)CS[C@H]12)c1csc(N)n1`, “inactive”; to `Cc1c(C)c2c(c(C)c1OC(=O)CCC(=O)O)CC[C@@](C)(CCC[C@H](C)CCC[C@H](C)CCCC(C)C)O2`, “inactive”.
With `C#C[C@]1(OC(C)=O)CC[C@H]2[C@@H]3CCC4=CC(=O)CC[C@@H]4[C@H]3CC[C@@]21C`, the Potency result is “inactive”.
With `CCCCCCCCCCCCCCCCCC(=O)OCCO`, the Potency entry was “inactive”.
Regarding `CN[C@@H]1[C@@H](O)[C@@H](O[C@@H]2[C@@H](O)[C@H](OC3O[C@H](CN)[C@@H](O)[C@H](O)[C@H]3O)[C@@H](N)C[C@H]2NC(=O)[C@@H](O)CN)OC[C@]1(C)O` (stereo not given in full), the Potency entry is “inactive”.
Turning to `C=Cc1c(C)c2cc3nc(c(CC(=O)N[C@@H](CC(=O)O)C(=O)O)c4nc(cc5[nH]c(cc1[nH]2)c(C)c5CC)C(C)=C4C(=O)O)[C@@H](CCC(=O)O)[C@@H]3C`, the Potency entry is “inactive”.
As to `CC(C)CCC[C@@H](C)[C@H]1CC[C@H]2[C@@H]3CC=C4C[C@@H](O)CC[C@]4(C)[C@@H]3CC[C@]12C`, the Potency entry was “inactive”.
